# In PubChem BioAssay AID588726 (The Scripps Research Institute Molecular Screening Center, 2011):
# About 8,200 (2.3%) of roughly 360,000 compounds were called active. The full list was thinned out, with actives kept by preference. Unmarked numbers belong to inactive results. Rule as the data show it: active = inhibition above about 27%; inactive = the rest.
# Biological target: Fructose-bisphosphate aldolase (Mycobacterium tuberculosis (strain ATCC 25618 / H37Rv)) (UniProt P9WQA3)
# Assay: Mtb FBA enzyme inhibitors, primary screen, biochemical, fluorescence, strain H37Rv (AID 588726);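 also: 0% = vehicle and 100% = reference inhibitor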
# Conditions: purified M. tuberculosis FBA, fluorescence read-out, at 1 µM, hits give high values
# Sequence of Fructose-bisphosphate aldolase (Mycobacterium tuberculosis (strain ATCC 25618 / H37Rv)) (P9WQA3 whole entry, looked up): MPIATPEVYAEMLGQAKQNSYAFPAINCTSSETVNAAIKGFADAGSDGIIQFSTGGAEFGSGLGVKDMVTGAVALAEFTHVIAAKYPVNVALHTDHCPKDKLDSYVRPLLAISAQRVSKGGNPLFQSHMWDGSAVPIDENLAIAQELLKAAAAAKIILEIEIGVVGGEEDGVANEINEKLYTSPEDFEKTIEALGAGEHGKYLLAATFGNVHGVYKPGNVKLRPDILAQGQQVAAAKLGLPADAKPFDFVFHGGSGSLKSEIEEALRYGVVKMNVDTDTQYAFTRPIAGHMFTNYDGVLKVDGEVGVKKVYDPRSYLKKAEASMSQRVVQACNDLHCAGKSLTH
row,SMILES,inhibition
1,O=C(COc1ccccc1Cl)Nn1cnnc1,0.49%
2,CN(C(=O)CSc1nnc(N)s1)c1c(N)n(Cc2ccccc2)c(=O)[nH]c1=O,1.14%
3,O=C(COc1ccc(-c2ccccc2)cc1)NN=C1CCCC1,4.25%
4,O=C(OCCO)c1cc(Cl)c(C(=O)OCCO)cc1Cl,-2.53%
5,CC1=C(C(=O)OC2CCCCC2)C(c2cccnc2)n2ncnc2N1 (centres undefined),1.05%
6,CC1CC(NC(=O)/C(C#N)=C/c2ccc[nH]2)CC(C)(C)C1 (centres undefined),-0.18%
7,COc1ccc(NC(=O)c2sccc2SCC#N)cc1,0.88%
8,CCN(CC(=O)Nc1cc(Cl)ccc1C)C(=O)CSCc1ccccc1,1.52%
9,CCc1c(C)nc2c(OC)cccc2c1Cl,6.78%
10,Cc1cc(NC(=O)CN2C(=O)NC(CCc3ccccc3)C2=O)no1 (centres undefined),0.86%
11,CCN(CC(=O)Nc1c(F)cccc1F)C(=O)c1ccc(-c2ccccc2)cc1,1%
12,CSCCC(Nc1ccc(S(=O)(=O)N2CCOCC2)cc1[N+](=O)[O-])C(=O)OCC(=O)N(C(C)C)C(C)C (centres undefined),-2.32%
13,Clc1ccc(C=NC23CN4CN(CN(C4)C2)C3)cc1,1.62%
14,Cc1nn(C)c(Oc2ccccc2)c1CCNS(=O)(=O)c1ccc(F)cc1,28.7% (active)
15,CCCCn1c(N)c(N(CCOC)C(=O)CSCC(=O)Nc2cccc(C)c2)c(=O)[nH]c1=O,-1.91%
16,COc1ccc2nc(Nc3nc4cc5c(cc4s3)OCCO5)sc2c1,58.2% (active)
17,COc1ccc2oc(=O)c(C(=O)NCc3ccccn3)cc2c1,82.7% (active)
18,O=C(COc1ccc2c(c1)CCC2)N1CCN(c2ccc(F)cc2)CC1,-1.29%
19,CNc1nc(-c2ccccc2)cc(-c2ccccc2)n1,29.2% (active)
20,CCOC(=O)COc1ccc(Cl)cc1C1NC(=O)NC(C)=C1C(C)=O (centres undefined),0.97%
21,Cc1ccc(S(=O)(=O)N(C)c2nc3ccccc3n3c(C(C)C)nnc23)cc1,-0.15%
22,CCCCn1c(N)c(N(CC(C)C)C(=O)c2cnc(C)cn2)c(=O)[nH]c1=O,0.47%

row,SMILES,inhibition
1,COc1ccccc1C(=O)NCC(=O)NCCSc1ccc(Br)cc1,-1.16%
2,CC12CN3CCN(CC(C3)/C1=N\NC(=O)c1ccccc1N)C2,1.1%
3,COC(=O)C1=CN(C)C=C(C(=O)OC)C1c1ccc(Cl)cc1Cl,12.4%
4,O=C(NCc1cccnc1)c1cc(S(=O)(=O)N2CCOCC2)c(Cl)cc1Cl,-0.2%
5,Cc1ccc(C(CNC(=O)Nc2cccc(C)c2)N2CCN(C)CC2)cc1 (centres undefined),2.29%
6,COc1ccc(-c2cc(C(=O)NCCCN3CCOCC3)no2)cc1,3.9%
7,Cc1nc(NCCN)c(C#N)c2c1COC(C)(C)C2,27.9% (active)
8,COc1ccc(CCNC(=O)C(=O)NCC2OCCN2S(=O)(=O)c2ccc(OC)c(C)c2)cc1 (centres undefined),-0.91%
9,O=[N+]([O-])c1ccc2oc(-c3cccc(O)c3)nc2c1,0.6%
10,FC(F)(F)c1ccccc1Cc1c(-c2ccccc2)nc2c3ccccc3ccn12,5.62%
11,COc1ccc(-c2csc3ncnc(Oc4ccc5c(C)cc(=O)oc5c4)c23)cc1,2.35%
12,Nc1ccc(-c2nnc(-c3ccc(-c4ccccc4)cc3)o2)cc1,62.9% (active)
13,O=C(CN(C(=O)c1csnn1)c1ccc(Br)cc1)NC1CCCC1,2.14%
14,Cc1ccc(-c2nc3ccccc3[nH]c2=O)cc1,76.5% (active)
15,Cc1nn(C)c(C)c1S(=O)(=O)N1CCc2ccccc21,6.1%
16,Cc1cccc(-c2cnc(C(O)c3ccc4ccccc4c3)[nH]2)c1 (centres undefined),-1.57%
17,CCOC(=O)c1c(-c2ccccc2)oc2ccc(OC(=O)N(C)C)cc12,38.7% (active)
18,CCSC1(SCC)N=C(N)C2(C#N)C(c3ccccc3)NC(C)=CC12C#N (centres undefined),4.9%
19,COc1ccc(OC)c(NC(=O)CN(Cc2ccc(Cl)cc2)S(C)(=O)=O)c1,-0.32%
20,Cc1cc(C(=O)COc2ccc(Br)cc2F)c(C)n1C1CC1,0.29%
21,Cc1nc2ccccn2c(=O)c1NC(=O)c1cccs1,3.76%
22,CCOC(=O)Cc1c(C)nc2c(C#N)c(C)nn2c1C,46.4% (active)

row,SMILES,inhibition
1,O=C(O)C(=Cc1ccccc1[N+](=O)[O-])c1ccccc1,3.82%
2,COCc1cc(=O)[nH]c(SC)n1,2.44%
3,Cc1cc(C(=O)OCC(=O)N2C(C)CCCC2C)c2ccccc2n1 (centres undefined),6.33%
4,CCCCc1cc(=O)oc2cc(C)cc(OCc3nn[nH]n3)c12,183% (active)
5,C=CCSc1nc(N)cc(=O)[nH]1,3.86%
6,CCN(CC(=O)Nc1c(F)cccc1F)C(=O)c1ccc(-c2ccc(C(C)=O)cc2)o1,142% (active)
7,Cc1ccc2cc(C#N)c(NCCNC(=S)NCCCN3CCOCC3)nc2c1,11.2%
8,C#CCSc1nnc(-c2sc3ccccc3c2Cl)o1,4.19%
9,CCOc1ccc(CCNC(=O)COC(=O)c2c(OC)cccc2OC)cc1OCC,-0.8%
10,CO[C@H]1[C@@H]2C=CO[C@@H](O[C@H]3O[C@@H](CO)[C@H](O)[C@@H](O)[C@@H]3O)[C@@H]2[C@@]2(CO)O[C@@H]12,2.4%
11,Cc1nnc(NC2=NCCCCC2)o1,2.72%
12,COc1ccccc1C(=O)Nn1c(-c2cccs2)nc2ccccc2c1=O,0.05%
13,O=C(O)CCN1C(=O)CC2(CCCCC2)C1=O,1.19%
14,Clc1ccc(Cl)c(Oc2ccc(Oc3nc(Cl)ccc3Cl)cc2)n1,4.19%
15,CCOc1ccc(S(=O)(=O)N2CCCC(C(=O)N3CCC(C(N)=O)CC3)C2)cc1Cl (centres undefined),2.08%
16,C[C@H](CO)N1C[C@H](C)[C@@H](CN(C)S(=O)(=O)c2ccc(F)cc2)OCc2cnnn2CCCC1=O,-1.18%
17,C[C@H]1CN([C@@H](C)CO)C(=O)c2cc(Br)cnc2O[C@H]1CN(C)S(=O)(=O)c1cccs1,27.8% (active)
18,O=c1[nH]nc(SCCS(=O)(=O)c2ccc(F)cc2)n1-c1ccccc1C(F)(F)F,1.24%
19,O=C1NC(c2ccccc2)Oc2ccccc21 (centres undefined),6.04%
20,O=C(CN1CCN(C(=O)C2CCCO2)CC1)Nc1c(Cl)cccc1Cl (centres undefined),-2.38%
